Laboratory results: PubChem BioAssay

target: Epidermal growth factor receptor (Homo sapiens) (UniProt P00533); assay: compounds binding epidermal growth factor receptor – biochemical, small-molecule microarray, 635 nm fluorescence, primary screen (AID 1104); conditions: EGFR binding, higher = more signal;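 also: score merges 667 nm emission intensity with spot signal to noise over triplicate slides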
Sequence (P00533 whole entry, looked up): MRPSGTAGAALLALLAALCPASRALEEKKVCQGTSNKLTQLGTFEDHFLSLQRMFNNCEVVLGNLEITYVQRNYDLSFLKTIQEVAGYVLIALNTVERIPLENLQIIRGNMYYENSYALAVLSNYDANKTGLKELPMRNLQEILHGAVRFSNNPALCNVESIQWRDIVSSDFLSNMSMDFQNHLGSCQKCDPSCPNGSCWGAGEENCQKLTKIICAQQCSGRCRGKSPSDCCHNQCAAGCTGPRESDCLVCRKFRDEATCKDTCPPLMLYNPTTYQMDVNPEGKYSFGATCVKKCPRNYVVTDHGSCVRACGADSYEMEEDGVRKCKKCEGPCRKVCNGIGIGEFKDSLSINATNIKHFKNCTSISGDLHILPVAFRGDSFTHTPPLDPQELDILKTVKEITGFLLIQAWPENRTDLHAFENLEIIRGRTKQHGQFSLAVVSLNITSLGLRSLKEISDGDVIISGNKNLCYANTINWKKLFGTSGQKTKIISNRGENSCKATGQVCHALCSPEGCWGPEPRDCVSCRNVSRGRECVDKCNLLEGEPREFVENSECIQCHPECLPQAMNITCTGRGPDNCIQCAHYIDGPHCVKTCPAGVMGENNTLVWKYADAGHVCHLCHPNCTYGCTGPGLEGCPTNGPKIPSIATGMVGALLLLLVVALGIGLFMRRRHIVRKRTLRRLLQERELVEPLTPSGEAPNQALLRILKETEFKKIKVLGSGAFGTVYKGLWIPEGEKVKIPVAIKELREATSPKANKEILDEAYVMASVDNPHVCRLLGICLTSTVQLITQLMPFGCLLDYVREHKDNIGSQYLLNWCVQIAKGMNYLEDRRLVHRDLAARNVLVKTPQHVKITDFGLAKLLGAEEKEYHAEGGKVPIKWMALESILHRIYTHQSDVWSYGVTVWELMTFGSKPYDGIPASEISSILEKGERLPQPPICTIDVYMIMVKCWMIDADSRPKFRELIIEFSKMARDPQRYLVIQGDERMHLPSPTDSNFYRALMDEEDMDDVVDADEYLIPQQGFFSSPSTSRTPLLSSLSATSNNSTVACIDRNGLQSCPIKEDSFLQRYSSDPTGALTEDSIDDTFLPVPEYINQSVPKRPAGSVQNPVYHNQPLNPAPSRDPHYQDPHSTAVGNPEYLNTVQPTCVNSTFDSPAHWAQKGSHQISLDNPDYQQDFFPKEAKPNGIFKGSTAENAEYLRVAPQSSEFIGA

SMILES	composite z-score
CCOC(=O)C[C@H]1[C@H](OC(=O)c2ccccc2-c2ccccc2)[C@@H](NC(=O)c2ccccc2)c2cc(OCCCO)ccc2N1C(=O)Cc1ccc(OC)cc1	-0.104
C=CCC(OC(C)=O)[C@@H]1[C@@H](N(Cc2ccc(-c3cccc(C(F)(F)F)c3)o2)C(=O)c2cccc3ccccc23)c2cc(OCCCO)ccc2N1C(=O)c1ccc(-c2ccccc2)cc1 (stereo not given in full)	0.181
C[C@H]1ON(c2ccccc2)[C@@H](c2ccccc2)[C@@H]1C(=O)N1C(=O)OC[C@@H]1c1ccccc1	0.356
COCCOC(=O)N1C(=O)[C@@]2(c3cc(C#CCNC(N)=O)ccc31)[C@H](C(N)=O)[C@H]1C(=O)O[C@H](c3ccccc3)[C@H](c3ccccc3)N1[C@@H]2c1ccc(OCCO)cc1	0.793
CCCC=C(CCC)[C@@H](NS(=O)(=O)c1cccc2cccnc12)c1ccc(C(=O)OC)cc1	1.8
CCOC(=O)C1=CC[C@@H](c2ccccc2)N(S(=O)(=O)c2ccc(C)cc2)[C@H]1C=C(C)C	1.01
C#CCNS(=O)(=O)N(C)C	0.469
O=C1O[C@H](c2ccccc2)[C@H](c2ccccc2)N2[C@H]1[C@@H](C(=O)N1CCN(c3ncccn3)CC1)[C@]1(C(=O)Nc3ccc(C#CCCO)cc31)[C@H]2c1ccc(OCCO)cc1	1.12
COCCOC(=O)N1C(=O)[C@@]2(c3cc(C#CC4(O)CCCCCC4)ccc31)[C@H](C(=O)N1CCN(c3ncccn3)CC1)[C@H]1C(=O)O[C@H](c3ccccc3)[C@H](c3ccccc3)N1[C@@H]2c1ccc(O)cc1	0.152
Cc1cc(C)c(C(O)C2C=CC3C(=O)N(c4ccccc4)C(=O)C3N2Nc2ccc([N+](=O)[O-])cc2)c(C)c1 (stereo not given)	0.326
Cc1ccc(S[C@]2(C(=O)O)CC(=O)N(C3CCCCC3)[C@@H]2c2ccc(CO)cc2)cc1	-0.172
CCOc1cc(C(O)C2C=CC3C(=O)NC(=O)C3N2Nc2ccccn2)ccc1O (stereo not given)	0.28
CC(=O)NCCCC[C@@H]1NC(=O)[C@@H]2C[C@H](C(=O)NCCCC[N+](C)(C)C)[C@H](c3cccc(OCCO)c3)N2C1=O	-0.734
COc1ccc([Si](C)(C)[C@@H]2[C@@H](CC(=O)N(CCO)Cc3ccccc3)O[C@]3(C(=O)N(Cc4ccc(N5CCOC5=O)cc4)c4ccccc43)[C@H]2C)cc1	0.467
COC(=O)[C@]1(Cc2ccccc2CN=[N+]=[N-])N=C(c2ccc(OCCCO)cc2)O[C@@H]1c1ccccc1CN=[N+]=[N-]	-0.267
CN(C)C(=O)[C@]1(Cc2ccccc2N=[N+]=[N-])N=C(c2ccc(OCCCO)cc2)O[C@@H]1c1ccccc1CN=[N+]=[N-]	0.243
CC(C)(C)OC(=O)CC[C@@]1(C(=O)N2CCCCC2)N=C(c2ccc(OCCCO)cc2)O[C@@H]1c1ccccc1CN=[N+]=[N-]	0.0678
CCN(CC)c1ccc(N2CC=CC34O[C@@H]5/C=C\CCCOC(=O)C5[C@H]3C(=O)N(CCCCCO)[C@@H]4C2=O)cc1 (stereo not given in full)	-0.983

SMILES	composite z-score
[N-]=[N+]=Nc1ccccc1C[C@]1(C(=O)NCCN2CCOCC2)N=C(c2ccc(OCCCO)cc2)O[C@H]1c1ccccc1N=[N+]=[N-]	0.472
COC(=O)[C@]1(Cc2ccccc2CN=[N+]=[N-])N=C(c2ccc(OCCCO)cc2)O[C@@H]1c1ccccc1	-1.46
COCCOC(=O)N1C(=O)[C@@]2(c3cc(C#Cc4ccc(OC)cc4)ccc31)[C@H](C(=O)N1CCc3cc(OC)c(OC)cc3C1)[C@H]1C(=O)O[C@H](c3ccccc3)[C@H](c3ccccc3)N1[C@@H]2c1ccc(O)cc1	0.465
COCCOC(=O)N1C(=O)[C@@]2(c3cc(C#CCCO)ccc31)[C@H](C(=O)NC[C@H](O)c1ccccc1)[C@H]1C(=O)O[C@H](c3ccccc3)[C@H](c3ccccc3)N1[C@@H]2c1ccccc1OCCO	0.938
COc1ccccc1CN1C(=O)c2ccccc2[C@@H](C(=O)NCC(C)C)[C@@H]1c1ccc(CO)cc1	-0.318
C=CCN1C(=O)[C@@]2(O[C@@H](CCn3cc([C@H](O)c4ccccc4)nn3)[C@H]([Si](C)(C)c3ccc(OC)cc3)[C@H]2C)c2cc(NC(=O)c3ccc(OC)cc3)ccc21	-0.128
O=C(O)[C@]1(CCS(=O)(=O)c2ccccc2)N=C(c2ccc(OCCCO)cc2)O[C@@H]1c1ccccc1	-0.422
CN(C)CCCN1C(=O)[C@@]2(Cc3ccccc31)c1ccccc1C(=O)N(Cc1ccccc1)[C@H]2c1ccc(CO)cc1	-0.306
COC(=O)C(CC#Cc1ccc2c(c1)[C@]1(C(=O)N2)[C@H](c2ccc(O)cc2)N2[C@H](c3ccccc3)[C@H](c3ccccc3)OC(=O)[C@H]2[C@@H]1C(N)=O)C(=O)OC	-0.856
O=C1C2C=CC(C(O)c3ccc(Br)cc3)N(Nc3ccccc3)C2C(=O)N1c1ccccc1 (stereo not given)	0.181
O=C(O)[C@@]1(Cc2ccccc2)COC(c2ccc(OCCCO)cc2)=N1	-0.645
COC(=O)c1ccc(OC)c(/C=C\CC(CCc2ccccc2)OC(=O)c2ccncc2)c1 (stereo not given)	0.651
COC(=O)[C@@]1(Cc2ccc(OC)cc2)[C@H]2c3cc(C(=O)N4CCCC4)n(CCc4ccc(O)c(OC)c4)c3C[C@H]2CN1C(=O)c1ccccc1	-0.481
C[N+](C)(C)CCCC[C@@H]1NC(=O)[C@H]2C[C@@H](C(=O)NCCCCCCN)[C@@H](c3cccc(OCCO)c3)N2C1=O	0.717
COC(=O)[C@]1(Cc2ccccc2N=[N+]=[N-])N=C(c2ccc(OCCCO)cc2)O[C@@H]1c1ccccc1	-0.355
CC(C)N1C(=O)c2ccccc2[C@](C)(C(=O)O)[C@@H]1c1ccc(CO)cc1	-1.35
COc1ccc(C(=O)Nc2ccc3c(c2)[C@]2(O[C@@H](CCO)[C@H]([Si](C)(C)c4ccc(OC)cc4)[C@H]2C)C(=O)N3Cc2ccccc2)cc1	0.349
